Tested on: FXR:RXRa (NR concentration 270 nM, RXRa partner concentration 90 nM)
Assay: PBM binding z-score (relative to random genomic background probes); higher = stronger binding; sequences stand for … in GC…GCGATTGACAGCGTAGAATGAAGG
How it was run: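 Probes were double-stranded and carried 34-nt variable regions with direct-repeat seeds, single-nucleotide variants, half-site ablations and random human genomic background sequences, printed on custom Agilent 4×180K protein-binding microarrays. Arrays were incubated 1 h with ligand-free nuclear receptor dimers in PBS pH 7.4, 2% milk, 0.02% Triton X-100, 1 mM DTT, 0.2 mg/mL BSA and 0.4 mg/ml salmon testes DNA. Antibodies against each partner (one per run) detected binding, and scanned fluorescence was regression-normalized. Binding z-scores use the random background probes as reference.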

| Sequence | PBM binding z-score |
| --- | --- |
| CCAGACAGGTGAGAAGGGAACTCAGCCTCGATTA | -0.0941 |
| ACTCGGAGGACAAAGGTCTGAGCTACGCCAGTGA | -0.108 |
| ACCTCTAGGTAACCAAGTTCAGTGAATGCCGAAC | 0.335 |
| AATACAGGGTCATCGTAGGCCGGAGTACGCACAG | 6.87 |
| CCACCAAGGTGAACAAGGTCGTTGATTACTATTC | 1.47 |
| CCGAGTAGGTTATGGCGCATTCAGGCAACGGTGA | -0.0642 |
| ACTTACGGGTCAACGAGGGTATAGCACGCGTATA | 6.96 |
| CGTCCAAGGTCAGAGAGGTCAGTCAATGCCGAGT | 6.08 |
| CAAACTAGGTCAAGAGGTTAAAGTCCGCTTCCCG | 5.05 |
| TCTAGCAGGCCAGAGAGTCACTCAAGAGGTACGG | -0.122 |
| TCTTTTAGATCAAAGGTTAAGAAAGCCGAAGCCT | 1.68 |
| CAAACTTGGTCAAGGTCAAAGTCGGTTTGTGCCA | 4.61 |
| GCGACTGTGGCATCAGCAGGTTACCATAACTTAA | -0.475 |
| ATCGAAAGGTCGAGGAGAGTATAGAGAAAGGGAA | 4.17 |
| CATACAGGGTCAGCTAGGCCACAGTAGGGACGGC | 4.61 |
| TCATATAGGAAAATGCTAGGTGAAAGTCCGATCT | 1.09 |
| CCTCGGAGGACAGAACGTCAGAGCTGTCCGCTTT | -0.455 |
| CCGACTGGGGCATAAGGTTACCATGAGCCAGCCC | 0.192 |
| TCTTGTAGATCAAGCAGGTTTAGAAAGCCTGAGT | 0.0311 |
| GGAACGAGGGCAAGTTGATGGCAGAGTTTGATGG | 0.782 |
| CCTCGGAGGACAACAGGTGGTCAGAGCTGCCAGA | -0.329 |
| TCGAGTAGGTTCCCAATGGGGCATTCAGCTTTCT | -0.431 |

Reference: the supplement of paper PMC6555819
